# Results taken from article PMC8384837, “Expanding the binding specificity for RNA recognition by a PUF domain”.
# Tests used:
# Experiment in all cases: yeast three-hybrid, YBZ-1, SC-Leu-His + 0.5 mM 3-AT, 4 days
# Conditions in all cases: tags: N-Gal4 AD-HA kept; label: inside an RPR1-promoter hybrid RNA with tandem MS2 sites; ssRNA
# PUM1 PUF domain R4-ACS = PUM1 PUF domain R4-ACS (Homo sapiens, UniProt Q14671 828-1176, N971A;H972C;Q975S)
# Outline: (§1)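 The interaction score is the logarithmic change in variant frequency from input to selection. It uses log2, with a pseudocount of 1 for absent variants, and frequencies came from PCR-amplified, Illumina-sequenced repeat regions. The libraries were Pumilio-1 PUF domains randomized at the three base-contacting residues per repeat, co-expressed with matching RNA elements in strain YBZ-1 (LexA–MS2 coat fusion, HIS3 reporter). Plating lasted four days on SC-Leu (input) or SC-Leu-His + 0.5 mM 3-AT (selection).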
# PUM1 PUF domain R4-ERQ = PUM1 PUF domain R4-ERQ (Homo sapiens, UniProt Q14671 828-1176, N971E;H972R)
# Chain of PUM1 PUF domain R4-ERQ (Q14671 828-1176 N971E/H972R): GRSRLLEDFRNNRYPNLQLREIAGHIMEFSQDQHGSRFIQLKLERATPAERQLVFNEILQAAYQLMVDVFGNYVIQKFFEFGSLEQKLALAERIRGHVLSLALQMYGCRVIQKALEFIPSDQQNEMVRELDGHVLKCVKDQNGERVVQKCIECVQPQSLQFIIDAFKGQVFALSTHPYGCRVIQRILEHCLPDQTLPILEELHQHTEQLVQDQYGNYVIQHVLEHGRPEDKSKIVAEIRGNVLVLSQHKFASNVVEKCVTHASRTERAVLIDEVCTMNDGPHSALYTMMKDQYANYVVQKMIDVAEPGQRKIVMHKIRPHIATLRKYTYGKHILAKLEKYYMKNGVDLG
# Outline: as §1
# PUM1 PUF domain R4-GFP = PUM1 PUF domain R4-GFP (Homo sapiens, UniProt Q14671 828-1176, N971G;H972F;Q975P)
# Chain of PUM1 PUF domain R4-GFP (Q14671 828-1176 N971G/H972F/Q975P): as the sequence (Q14671 828-1176 N971E/H972R) above, with E144G, R145F, Q148P counted along it
# Outline: as §1
# PUM1 PUF domain R4-APA = PUM1 PUF domain R4-APA (Homo sapiens, UniProt Q14671 828-1176, N971A;H972P;Q975A)
# Outline: as §1
# PUM1 PUF domain R6-RWG = target: T1, PUM1 PUF domain R6-RWG (Homo sapiens, UniProt Q14671 828-1176, N1043R;Y1044W;Q1047G)
# T1 sequence: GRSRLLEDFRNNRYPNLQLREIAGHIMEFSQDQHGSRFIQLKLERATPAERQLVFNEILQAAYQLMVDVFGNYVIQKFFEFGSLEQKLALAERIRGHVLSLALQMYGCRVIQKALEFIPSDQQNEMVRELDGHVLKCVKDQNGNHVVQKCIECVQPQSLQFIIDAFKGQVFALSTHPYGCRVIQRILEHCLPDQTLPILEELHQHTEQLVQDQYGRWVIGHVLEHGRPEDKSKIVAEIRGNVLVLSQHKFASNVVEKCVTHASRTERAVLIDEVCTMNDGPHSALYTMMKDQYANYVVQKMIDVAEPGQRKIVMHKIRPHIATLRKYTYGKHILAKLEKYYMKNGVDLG
# Outline: as §1
# PUM1 PUF domain R3-RSQ = PUM1 PUF domain R3-RSQ (Homo sapiens, UniProt Q14671 828-1176, C935R;R936S)
# Chain of PUM1 PUF domain R3-RSQ (Q14671 828-1176 C935R/R936S): as the sequence (Q14671 828-1176 N971E/H972R) above, with C108R, R109S, E144N, R145H counted along it
# Outline: as §1
# PUM1 PUF domain R3-TRS = PUM1 PUF domain R3-TRS (Homo sapiens, UniProt Q14671 828-1176, C935T;Q939S)
# Chain of PUM1 PUF domain R3-TRS (Q14671 828-1176 C935T/Q939S): as the sequence (Q14671 828-1176 N971E/H972R) above, with C108T, Q112S, E144N, R145H counted along it
# Outline: as §1
# PUM1 PUF domain R3-MWP = PUM1 PUF domain R3-MWP (Homo sapiens, UniProt Q14671 828-1176, C935M;R936W;Q939P)
# Chain of PUM1 PUF domain R3-MWP (Q14671 828-1176 C935M/R936W/Q939P): as the sequence (Q14671 828-1176 N971E/H972R) above, with C108M, R109W, Q112P, E144N, R145H counted along it
# Outline: as §1
# PUM1 PUF domain R3-LYL = PUM1 PUF domain R3-LYL (Homo sapiens, UniProt Q14671 828-1176, C935L;R936Y;Q939L)
# Chain of PUM1 PUF domain R3-LYL (Q14671 828-1176 C935L/R936Y/Q939L): as the sequence (Q14671 828-1176 N971E/H972R) above, with C108L, R109Y, Q112L, E144N, R145H counted along it
# Outline: as §1
# PUM1 PUF domain R3-GCW = PUM1 PUF domain R3-GCW (Homo sapiens, UniProt Q14671 828-1176, C935G;R936C;Q939W)
# Outline: as §1
# PUM1 PUF domain R3-RRG = PUM1 PUF domain R3-RRG (Homo sapiens, UniProt Q14671 828-1176, C935R;Q939G)
# Outline: as §1
# PUM1 PUF domain R5-IHR = PUM1 PUF domain R5-IHR (Homo sapiens, UniProt Q14671 828-1176, C1007I;R1008H;Q1011R)
# Outline: as §1
# PUM1 PUF domain R5-KHV = PUM1 PUF domain R5-KHV (Homo sapiens, UniProt Q14671 828-1176, C1007K;R1008H;Q1011V)
# Outline: as §1
# PUM1 PUF domain R5-KSC = PUM1 PUF domain R5-KSC (Homo sapiens, UniProt Q14671 828-1176, C1007K;R1008S;Q1011C)
# Outline: as §1
# PUM1 PUF domain R3-PHQ = PUM1 PUF domain R3-PHQ (Homo sapiens, UniProt Q14671 828-1176, C935P;R936H)
# Chain of PUM1 PUF domain R3-PHQ (Q14671 828-1176 C935P/R936H): as the sequence (Q14671 828-1176 N971E/H972R) above, with C108P, R109H, E144N, R145H counted along it
# Outline: as §1
# PUM1 PUF domain R8-PWW = PUM1 PUF domain R8-PWW (Homo sapiens, UniProt Q14671 828-1176, N1122P;Y1123W;Q1126W)
# Chain of PUM1 PUF domain R8-PWW (Q14671 828-1176 N1122P/Y1123W/Q1126W): as the sequence (Q14671 828-1176 N971E/H972R) above, with E144N, R145H, N295P, Y296W, Q299W counted along it
# Outline: as §1
# PUM1 PUF domain R4-VGL = PUM1 PUF domain R4-VGL (Homo sapiens, UniProt Q14671 828-1176, N971V;H972G;Q975L)
# Outline: as §1
# PUM1 PUF domain R4-GRI = PUM1 PUF domain R4-GRI (Homo sapiens, UniProt Q14671 828-1176, N971G;H972R;Q975I)
# Outline: as §1
# PUM1 PUF domain R7-RPV = PUM1 PUF domain R7-RPV (Homo sapiens, UniProt Q14671 828-1176, S1079R;N1080P;E1083V)
# Chain of PUM1 PUF domain R7-RPV (Q14671 828-1176 S1079R/N1080P/E1083V): as the sequence (Q14671 828-1176 N971E/H972R) above, with E144N, R145H, S252R, N253P, E256V counted along it
# Outline: as §1
# PUM1 PUF domain R7-ERA = PUM1 PUF domain R7-ERA (Homo sapiens, UniProt Q14671 828-1176, S1079E;N1080R;E1083A)
# Outline: as §1
# Chain of PUM1 PUF domain R4-ACS (Q14671 828-1176 N971A/H972C/Q975S): as the sequence (Q14671 828-1176 N971E/H972R) above, with E144A, R145C, Q148S counted along it
sequence,measurement,setting,value
GGCUAGAACUAGUGGAUCCCCCGGCGCCCGGCGGCUCGAGCCCGGGUAAGUGUACAUAGUCUGCAUGCCGCCGGGCGCCAUGCCUGCAGGUCGACUCUAGAAAACAUG,binding signal,PUM1 PUF domain R4-ACS,1.22 log2 enrichment (interaction score)
same,binding signal,PUM1 PUF domain R4-ERQ,2.62 log2 enrichment (interaction score)
same,binding signal,PUM1 PUF domain R4-GFP,5.41 log2 enrichment (interaction score)
same,binding signal,PUM1 PUF domain R4-APA,1.33 log2 enrichment (interaction score)
GGCUAGAACUAGUGGAUCCCCCGGCGCCCGGCGGCUCGAGCCCGGGUAAGUGUAUAUAGUCUGCAUGCCGCCGGGCGCCAUGCCUGCAGGUCGACUCUAGAAAACAUG,binding signal,PUM1 PUF domain R4-ACS,1.22 log2 enrichment (interaction score)
same,binding signal,PUM1 PUF domain R4-GFP,5.97 log2 enrichment (interaction score)
same,binding signal,PUM1 PUF domain R4-APA,2.47 log2 enrichment (interaction score)
GGCUAGAACUAGUGGAUCCCCCGGCGCCCGGCGGCUCGAGCCCGGGUAAGUGAAAAUAGUCUGCAUGCCGCCGGGCGCCAUGCCUGCAGGUCGACUCUAGAAAACAUG,binding signal,PUM1 PUF domain R6-RWG,3.42 log2 enrichment (interaction score)
GGCUAGAACUAGUGGAUCCCCCGGCGCCCGGCGGCUCGAGCCCGGGUAAGUGUAAUUAGUCUGCAUGCCGCCGGGCGCCAUGCCUGCAGGUCGACUCUAGAAAACAUG,binding signal,PUM1 PUF domain R3-RSQ,4.22 log2 enrichment (interaction score)
same,binding signal,PUM1 PUF domain R3-TRS,1.31 log2 enrichment (interaction score)
same,binding signal,PUM1 PUF domain R3-MWP,3.31 log2 enrichment (interaction score)
same,binding signal,PUM1 PUF domain R3-LYL,3.45 log2 enrichment (interaction score)
same,binding signal,PUM1 PUF domain R3-GCW,3.22 log2 enrichment (interaction score)
same,binding signal,PUM1 PUF domain R3-RRG,3.82 log2 enrichment (interaction score)
GGCUAGAACUAGUGGAUCCCCCGGCGCCCGGCGGCUCGAGCCCGGGUAAGUGUUAAUAGUCUGCAUGCCGCCGGGCGCCAUGCCUGCAGGUCGACUCUAGAAAACAUG,binding signal,PUM1 PUF domain R5-IHR,3.52 log2 enrichment (interaction score)
same,binding signal,PUM1 PUF domain R5-KHV,2.08 log2 enrichment (interaction score)
same,binding signal,PUM1 PUF domain R5-KSC,2.38 log2 enrichment (interaction score)
GGCUAGAACUAGUGGAUCCCCCGGCGCCCGGCGGCUCGAGCCCGGGUAAGUGUAAAUAGUCUGCAUGCCGCCGGGCGCCAUGCCUGCAGGUCGACUCUAGAAAACAUG,binding signal,PUM1 PUF domain R4-ACS,2.98 log2 enrichment (interaction score)
same,binding signal,PUM1 PUF domain R4-GFP,4.75 log2 enrichment (interaction score)
same,binding signal,PUM1 PUF domain R3-TRS,4.62 log2 enrichment (interaction score)
same,binding signal,PUM1 PUF domain R3-PHQ,4.19 log2 enrichment (interaction score)
same,binding signal,PUM1 PUF domain R8-PWW,3.57 log2 enrichment (interaction score)
same,binding signal,PUM1 PUF domain R3-LYL,4.43 log2 enrichment (interaction score)
same,binding signal,PUM1 PUF domain R4-VGL,3.22 log2 enrichment (interaction score)
same,binding signal,PUM1 PUF domain R3-GCW,1.82 log2 enrichment (interaction score)
same,binding signal,PUM1 PUF domain R4-GRI,3.58 log2 enrichment (interaction score)
same,binding signal,PUM1 PUF domain R4-APA,4.16 log2 enrichment (interaction score)
same,binding signal,PUM1 PUF domain R6-RWG,5.05 log2 enrichment (interaction score)
GGCUAGAACUAGUGGAUCCCCCGGCGCCCGGCGGCUCGAGCCCGGGUAAGUUUAAAUAGUCUGCAUGCCGCCGGGCGCCAUGCCUGCAGGUCGACUCUAGAAAACAUG,binding signal,PUM1 PUF domain R7-RPV,3.09 log2 enrichment (interaction score)
GGCUAGAACUAGUGGAUCCCCCGGCGCCCGGCGGCUCGAGCCCGGGUAAGUGUAAGUAGUCUGCAUGCCGCCGGGCGCCAUGCCUGCAGGUCGACUCUAGAAAACAUG,binding signal,PUM1 PUF domain R3-TRS,1.93 log2 enrichment (interaction score)
same,binding signal,PUM1 PUF domain R3-MWP,5.07 log2 enrichment (interaction score)
same,binding signal,PUM1 PUF domain R3-LYL,4.81 log2 enrichment (interaction score)
same,binding signal,PUM1 PUF domain R3-RRG,0.28 log2 enrichment (interaction score)
GGCUAGAACUAGUGGAUCCCCCGGCGCCCGGCGGCUCGAGCCCGGGUAAGUCUAAAUAGUCUGCAUGCCGCCGGGCGCCAUGCCUGCAGGUCGACUCUAGAAAACAUG,binding signal,PUM1 PUF domain R7-RPV,1.08 log2 enrichment (interaction score)
same,binding signal,PUM1 PUF domain R7-ERA,2.68 log2 enrichment (interaction score)
GGCUAGAACUAGUGGAUCCCCCGGCGCCCGGCGGCUCGAGCCCGGGUAAGUGUCAAUAGUCUGCAUGCCGCCGGGCGCCAUGCCUGCAGGUCGACUCUAGAAAACAUG,binding signal,PUM1 PUF domain R5-KSC,5.14 log2 enrichment (interaction score)
